This note sets out measurements from PubChem BioAssay (Tox21).

Values without a mark were called inactive. Results filed as inconclusive are left out. The source made the active and inactive calls. Unless noted, the call rests on the fitted dose curve.

Test [1] can be described thus: Nuclear factor erythroid 2-related factor 2/antioxidant responsive element (Nrf2/ARE) small molecule agonists: qHTS cell viability counter screen in human keratinocytes (AID 1919968; active means well fitted curve in the direction sought with a large enough effect in the repeat runs; an effect the other way counts as inactive or inconclusive; further: nearly all actives have a fitted effect of over 55% in size; further: potency means the concentration at half of the fitted maximal effect). The essentials: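 KeratinoSens cells (HaCaT keratinocytes stably carrying an ARE-luciferase reporter) were seeded at 1,500 cells/well and rested 5 h at 37 C/5% CO2. They were then exposed to compounds in DMSO for 23 h. Viability was read by CellTiter-Fluor fluorescence after 1 h.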
In general terms: qHTS replaces the single test concentration by a dilution series.

The nature of test [2]: Nuclear factor erythroid 2-related factor 2/antioxidant responsive element (Nrf2/ARE) small molecule agonists: luciferase reporter gene qHTS assay in human keratinocytes (AID 1919969). Further: nearly all actives have a fitted effect of over 35% in size. Further: potency means the concentration at half of the fitted maximal effect. Background: In a reporter assay the amount or activity of a reporter protein is the signal.
Test [3] has as its target Gonadotropin-releasing hormone receptor (Homo sapiens) (UniProt P30968). The experiment in a line: Human gonadotropin-releasing hormone receptor (GnRHR) small molecule agonists, calcium flux assay in GnRHR-HEK293 cells (AID 1920063). Further: nearly all actives have a fitted effect of over 35% in size. In a few lines: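 HEK293 cells stably expressing human GnRHR were plated 18 h at 37 °C, loaded with calcium dye 1 h at 37 °C, then given compound in agonist mode; fluorescence (Ex/Em 480/540) read kinetically for 3 min at 1 s intervals.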
In general terms: Calcium flux is commonly read through the fluorescence of an indicator in the cells.

Test [4] deals with KiSS-1 receptor (Homo sapiens) (UniProt Q969F8). The experiment in a line: Human kisspeptin (KISS1R) small molecule agonists, calcium flux assay in KISS1R-HEK293 cells (AID 1920064; active means well fitted curve in the direction sought with a large enough effect in the repeat runs; an effect the other way counts as inactive or inconclusive). The essentials:
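HEK293 cells stably expressing human KISS1R were plated 18 h at 37 °C, loaded with calcium dye for 1 h at 37 °C, then given compound by pin tool. Fluorescence (Ex/Em 480/540) was read kinetically for 3 min.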

Test [5] is described as follows: G protein-coupled receptor (GPCR) small molecule agonists, calcium flux assay: HEK293 wild type cell line counter screen (AID 1920065). In a few lines:
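Cells were plated and cultured 18 h at 37 C/5% CO2, then loaded with calcium dye for 1 h at 37 C. Compounds in DMSO were pin-transferred in agonist mode, and fluorescence (Ex/Em 480/540) was read kinetically for 3 min at 1 s intervals.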

Test [6] is described as follows: p53 small molecule agonists, cell-based qHTS assay with human liver microsomes (AID 1963577).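 Further: p53 response element beta-lactamase reporter cells with liver microsomes plus NADPH.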 In a few lines:
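With metabolic activation: human liver microsomes (0.5 mg/mL final) plus NADPH (0.5 mg/mL final) added alongside compounds to p53RE-bla cells; 16 h 37 C exposure; beta-lactamase read by LiveBLAzer fluorescence.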

Test [7] in a line: p53 small molecule agonists, cell-based qHTS assay with rat liver microsomes (AID 1963578). In a few lines:
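Metabolic activation by rat liver microsomes and NADPH, each 0.5 mg/mL final, added right after compounds to p53RE-bla reporter cells (4,000/well, plated 5 h earlier). 16 h at 37 C, then LiveBLAzer substrate for 2 h at room temperature in the dark; fluorescence read-out.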

Test [8] is described as follows: p53 small molecule agonists, cell-based qHTS assay with human liver microsomes: qHTS cell viability counter screen (AID 1963579). Further: nearly all actives have a fitted effect of over 45% in size. Further: potency means the concentration at half of the fitted maximal effect. The essentials: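 Metabolic activation used human liver microsomes and NADPH, both 0.5 mg/mL final, over 16 hours at 37 C on p53RE-bla cells (4,000/well). Cytotoxicity measured by CellTiter-Glo luminescence, 30 min at room temperature.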

Test [9] is described as follows: p53 small molecule agonists, cell-based qHTS assay with rat liver microsomes: qHTS cell viability counter screen (AID 1963580). Further: nearly all actives have a fitted effect of over 45% in size. The essentials: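 HCT-116 p53RE-bla, 4,000 cells/well, 5 h pre-incubation; cpd + rat liver microsomes 0.5 mg/mL + NADPH 0.5 mg/mL (final); 16 h, 37 C; CellTiter-Glo, 30 min RT; luminescence.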
A short description of test [10]: cAMP Responsive Elements (CRE) small molecule agonists, cell-based qHTS assay (AID 1963590). In a few lines: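 CRE-bla HEK 293T cells in DMEM with 10% dialyzed FBS, NEAA, pyruvate and 25 mM HEPES were plated 18 h at 37 C/5% CO2, then exposed to compounds in DMSO for 3 h before LiveBLAzer B/G FRET substrate addition.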
Test [11] is described as follows: cAMP Responsive Elements (CRE) small molecule antagonists, cell-based qHTS assay (AID 1963591; active means well fitted inhibition curve with a large enough effect in the signal ratio in the repeat runs, not every such curve was filed as active; the % refers to the signal ratio; further: potency means the concentration at half of the fitted maximal effect). In a few lines: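 CRE-bla HEK293T cells were plated 18 h at 37 °C/5% CO2, pinned with compound in DMSO, then stimulated with NKH477 at 0.25 uM final for 3 h. LiveBLAzer B/G FRET substrate was added and plates incubated 2 h at room temperature.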
The target of test [12] is Beta-2 adrenergic receptor (Homo sapiens) (UniProt P07550). The experiment in a line: Adrenergic beta2 receptor (ADRB2) small molecule antagonists, cell-based qHTS assay (AID 1963592). Further: nearly all actives have a fitted effect of over 50% in size. Further: potency means the concentration at half of the fitted maximal effect. On activity change, negative = inhibition: series mostly up to about 92 µM. The essentials:
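Cells (CHO, stable ADRB2 overexpression) incubated 18-20hr at 37C; compounds added from DMSO; agonist mix (1nM isoproterenol, 100uM IBMX, 25uM Ro-20-1724) added; 0.5hr RT; d2-cAMP and anti-cAMP-cryptate added; 1hr RT; 665/615 nm read.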

For test [13] the target is unchanged. The experiment in a line: Adrenergic beta2 receptor (ADRB2) small molecule agonists, cell-based qHTS assay (AID 1963593).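 Further: CHO cells stably overexpressing human ADRB2.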 In a few lines: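 CHO cells stably over-expressing ADRB2 were plated overnight at 37C, then dosed with compounds plus a stimulation mix containing 100uM IBMX and 25uM Ro-20-1724 for 0.5hr at room temperature. cAMP was measured by HTRF competition, 1hr.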

The target of test [14] is D(2) dopamine receptor (Homo sapiens) (UniProt P14416). The experiment in a line: Dopamine D2 receptor (DRD2) small molecule agonists, cell-based qHTS assay (AID 1963594). Further: nearly all actives have a fitted effect of over 35% in size. The essentials: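 cAMP accumulation in DRD2-HEK293 cells measured by HTRF after 1 h detection; compounds added 10 min before NKH477 (200nM […]) forskolin-analogue stimulation, 30 min at room temperature, with Ro20-1724 present at 0.1 mM final.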
D(2) dopamine receptor (Homo sapiens), sequence (P14416 whole entry, looked up): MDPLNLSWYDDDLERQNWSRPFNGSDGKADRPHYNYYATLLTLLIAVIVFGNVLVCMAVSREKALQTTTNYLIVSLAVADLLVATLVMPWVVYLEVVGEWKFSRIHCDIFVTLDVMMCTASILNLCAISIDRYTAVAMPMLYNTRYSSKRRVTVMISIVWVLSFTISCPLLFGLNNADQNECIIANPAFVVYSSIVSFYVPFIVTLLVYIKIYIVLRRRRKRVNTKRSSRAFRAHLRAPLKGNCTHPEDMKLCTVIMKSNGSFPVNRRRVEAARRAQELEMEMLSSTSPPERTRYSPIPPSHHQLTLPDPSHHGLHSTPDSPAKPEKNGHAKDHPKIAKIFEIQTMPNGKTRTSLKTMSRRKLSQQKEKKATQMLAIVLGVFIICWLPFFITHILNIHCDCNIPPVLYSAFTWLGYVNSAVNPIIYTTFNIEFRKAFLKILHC

Test [15] has as its target 5-hydroxytryptamine receptor 2A (Homo sapiens) (UniProt P28223). The experiment in a line: 5-hydroxytryptamine receptor 2A (HTR2A) small molecule agonists, cell-based qHTS assay (AID 1963587). Further: nearly all actives have a fitted effect of over 30% in size. In a few lines: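 Kinetic calcium-flux fluorescence (2 min, 1 sec intervals) after compound addition in agonist mode. HTR2A-CHO cells were cultured 18 h, then dye-loaded 1 h at 37 C.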

Test [16] deals with Muscarinic acetylcholine receptor M1 (Homo sapiens) (UniProt P11229). The experiment in a line: Cholinergic receptor muscarinic 1 (CHRM1) small molecule antagonists, cell-based qHTS assay (AID 1963588). Further: nearly all actives have a fitted effect of over 40% in size. In a few lines:
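CHRM1-CHO calcium-flux assay, antagonist mode. Cells were seeded 18 h, dye-loaded 1 h at 37 C and given compound for 5 min at RT, then acetylcholine was added at 50nM. FDSS fluorescence was read 3 min; 15 concentrations, three runs.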

Test [17] shares this target. The experiment in a line: Cholinergic receptor muscarinic 1 (CHRM1) small molecule agonists, cell-based qHTS assay (AID 1963589). Further: nearly all actives have a fitted effect of over 35% in size. In a few lines: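 CHO cells stably expressing human CHRM1, seeded 18 h at 37 C/5% CO2, dye-loaded 1 h at 37 C, then given compound in agonist mode; intracellular calcium fluorescence read kinetically at 1 s intervals. Fifteen concentrations, three independent runs.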

Test [18] has as its target D(2) dopamine receptor (Homo sapiens) (UniProt P14416). The experiment in a line: Dopamine D2 receptor (DRD2) small molecule antagonists, cell-based qHTS assay (AID 1963595; active means well fitted inhibition curve with a large enough effect in the signal ratio in the repeat runs, with a control signal flat; the % refers to the signal ratio). In a few lines:
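HEK293 cells stably expressing DRD2, preincubated with 0.1 mM Ro20-1724 and compounds 10 min, were stimulated with 200 nM NKH477 plus 12 nM quinpirole for 30 min at room temperature; cAMP measured by HTRF (665/620 nm).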

Test [19] in a line: p53 small molecule agonists, cell-based qHTS assay (AID 1963582; active means well fitted activation curve with a large enough effect in the signal ratio in the repeat runs, not every such curve was filed as active; the % refers to the signal ratio). In a few lines: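 p53RE-bla beta-lactamase reporter cells rested 5 h at 37 C/5% CO2, then received compounds in DMSO by pin transfer and were incubated 16 h at 37 C. LiveBLAzer B/G FRET substrate was loaded for 2 h at room temperature before fluorescence reading.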
Test [20] addresses 5-hydroxytryptamine receptor 2A (Homo sapiens) (UniProt P28223). The experiment in a line: 5-hydroxytryptamine receptor 2A (HTR2A) small molecule antagonists, cell-based qHTS assay (AID 1963586). Further: nearly all actives have a fitted effect of over 45% in size. In a few lines: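 Antagonist-mode intracellular calcium assay: DOI (4 nM) added after 5 min compound pre-incubation at room temperature to dye-loaded HTR2A-CHO cells. Fluorescence followed for 3 min, sampled every second.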
On the % scale 0 is the no-effect control and ±100 the full control effect.

Muscarinic acetylcholine receptor M1 (Homo sapiens), sequence (P11229 whole entry, looked up): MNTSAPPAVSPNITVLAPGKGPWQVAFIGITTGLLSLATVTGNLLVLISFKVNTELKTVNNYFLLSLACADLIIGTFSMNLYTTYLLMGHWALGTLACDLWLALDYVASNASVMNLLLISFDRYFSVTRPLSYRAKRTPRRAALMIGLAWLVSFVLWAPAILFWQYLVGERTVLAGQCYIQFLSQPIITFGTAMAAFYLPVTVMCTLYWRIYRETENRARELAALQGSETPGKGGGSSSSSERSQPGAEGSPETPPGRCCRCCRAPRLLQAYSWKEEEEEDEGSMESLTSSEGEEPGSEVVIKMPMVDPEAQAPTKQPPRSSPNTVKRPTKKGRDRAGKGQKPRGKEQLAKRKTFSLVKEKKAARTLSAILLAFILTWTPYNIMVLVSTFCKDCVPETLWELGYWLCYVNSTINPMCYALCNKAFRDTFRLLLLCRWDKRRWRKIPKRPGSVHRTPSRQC
Gonadotropin-releasing hormone receptor (Homo sapiens), sequence (P30968 whole entry, looked up): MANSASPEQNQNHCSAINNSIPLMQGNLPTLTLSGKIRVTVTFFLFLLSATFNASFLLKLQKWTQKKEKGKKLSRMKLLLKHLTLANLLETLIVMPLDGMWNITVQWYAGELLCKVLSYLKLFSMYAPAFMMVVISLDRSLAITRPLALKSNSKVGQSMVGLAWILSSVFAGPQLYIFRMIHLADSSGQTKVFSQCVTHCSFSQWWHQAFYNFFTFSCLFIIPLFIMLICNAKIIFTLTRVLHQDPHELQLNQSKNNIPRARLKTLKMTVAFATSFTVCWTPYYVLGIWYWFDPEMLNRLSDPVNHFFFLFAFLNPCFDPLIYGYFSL
Beta-2 adrenergic receptor (Homo sapiens), sequence (P07550 whole entry, looked up): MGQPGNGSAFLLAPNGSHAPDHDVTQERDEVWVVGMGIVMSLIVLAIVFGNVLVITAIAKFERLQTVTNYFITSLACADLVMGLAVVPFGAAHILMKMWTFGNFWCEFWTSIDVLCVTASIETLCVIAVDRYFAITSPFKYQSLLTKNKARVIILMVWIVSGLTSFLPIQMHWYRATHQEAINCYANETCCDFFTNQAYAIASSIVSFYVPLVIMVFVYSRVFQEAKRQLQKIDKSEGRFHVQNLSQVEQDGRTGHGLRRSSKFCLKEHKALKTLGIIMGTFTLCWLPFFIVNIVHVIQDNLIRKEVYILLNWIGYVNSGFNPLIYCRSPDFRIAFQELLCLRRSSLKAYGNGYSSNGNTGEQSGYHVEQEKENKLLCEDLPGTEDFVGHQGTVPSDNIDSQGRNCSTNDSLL
KiSS-1 receptor (Homo sapiens), sequence (Q969F8 whole entry, looked up): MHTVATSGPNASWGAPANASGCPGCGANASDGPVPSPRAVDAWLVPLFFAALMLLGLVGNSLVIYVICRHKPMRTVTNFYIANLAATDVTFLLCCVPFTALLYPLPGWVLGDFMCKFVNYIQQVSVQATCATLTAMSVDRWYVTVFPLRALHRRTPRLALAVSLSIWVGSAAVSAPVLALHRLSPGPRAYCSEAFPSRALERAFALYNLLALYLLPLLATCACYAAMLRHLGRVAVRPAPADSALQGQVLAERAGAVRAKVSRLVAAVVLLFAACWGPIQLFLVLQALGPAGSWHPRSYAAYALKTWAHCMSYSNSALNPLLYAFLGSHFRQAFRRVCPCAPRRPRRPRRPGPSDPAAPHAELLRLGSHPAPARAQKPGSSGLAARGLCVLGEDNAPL
5-hydroxytryptamine receptor 2A (Homo sapiens), sequence (P28223 whole entry, looked up): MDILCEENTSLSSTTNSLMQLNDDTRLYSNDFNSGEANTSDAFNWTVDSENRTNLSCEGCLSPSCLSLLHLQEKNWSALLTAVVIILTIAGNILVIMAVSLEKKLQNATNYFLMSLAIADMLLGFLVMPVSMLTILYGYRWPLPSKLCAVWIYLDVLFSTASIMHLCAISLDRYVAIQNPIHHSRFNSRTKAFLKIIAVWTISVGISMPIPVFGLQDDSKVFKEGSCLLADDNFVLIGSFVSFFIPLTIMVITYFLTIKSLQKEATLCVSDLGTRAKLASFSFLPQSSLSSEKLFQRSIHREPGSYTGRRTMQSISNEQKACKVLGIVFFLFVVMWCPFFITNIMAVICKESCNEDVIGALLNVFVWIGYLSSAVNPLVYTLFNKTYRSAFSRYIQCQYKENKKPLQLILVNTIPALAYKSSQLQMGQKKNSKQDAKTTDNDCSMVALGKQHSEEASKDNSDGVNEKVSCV

`CC[C@H]1OC(=O)[C@H](C)[C@@H](O[C@H]2C[C@@](C)(OC)[C@@H](O)[C@H](C)O2)[C@H](C)[C@@H](O[C@@H]2O[C@H](C)C[C@H](N(C)C)[C@H]2O)[C@](C)(O)C[C@@H](C)C(=O)[C@H](C)[C@@H](O)[C@]1(C)O`: the Potency entry in test [1], in test [2], in test [3], in test [6], in test [7] and in test [8] was “inactive” in each case. The Potency result in test [9], in [10], in test [11], in [12], in test [13] and in [14] was “inactive” in each case. For the same compound, the result in test [4] and in test [5] was inactive.
As to `CCN(C(=O)c1cc(C)cc(OC[C@H](C)Nc2ccncc2)c1)C(C)C`, the Potency result in [1], in test [2], in [3], in test [6], in test [7] and in test [8] was “inactive” each time. The Potency result in test [9], in test [15], in test [16], in test [17], in test [12] and in test [13] was “inactive” in each case. In addition, the Potency result in test [14] and in [18] was “inactive” in each case. Moreover, the outcome in [4] and in [5] was inactive. The Potency in test [11] is 21.4 µM (active).
In the case of `COc1cc2nc(N3CCN(C(=O)c4ccco4)CC3)nc(N)c2cc1OC`, the activity change, negative = cytotoxicity in [1] is -15.2% [at 19 µM]; in test [9], 0.442% [at 13.5 µM]. Further, the activity, positive = activation in test [2] was -0.0377% [at 19 µM]. Also, in test [3], the activity change is -0.192% [at 11.8 µM, stronger effect = higher value]. The activation in test [4] is 1.31% [at 15.8 µM]; in [5], 0.594% [at 11.8 µM]; in test [6] it was -0.142% [at 13.5 µM]; in test [7] it was 0.86% [at 13.6 µM]; in test [10] it was -0.578% [at 19 µM]; in test [14], 10.2% [at 19 µM]. Moreover, the Potency was 0.972 µM (active) in [8] and 14.6 µM (active) in test [12]. Also, in test [18], the activity change, negative = inhibition was 1.94% [at 18.9 µM].
With `CCCCCCCCCCCl`, the Potency result in test [1], in test [2], in test [3], in [6], in test [7] and in test [8] was “inactive” in each case. Also, the Potency result in [9], in [15], in [17], in [10] and in [14] was “inactive” throughout. For the same compound, the outcome in [4] and in [5] was inactive.
As for `CCCCCCCCCCCCCCBr`, the Potency result in test [1], in test [2], in [3], in [6], in [7] and in test [8] was “inactive” in each case. For the same compound, the Potency result in test [9], in [19], in test [20], in test [15], in test [16] and in [17] was “inactive” throughout. The Potency result in [10], in [11], in [12], in test [13], in test [14] and in test [18] was “inactive” throughout. The result in [4] and in [5] was inactive.
Consider `O=C1CCCCCCCCCCCCCC1`, for which the Potency result in test [1], in test [2], in test [3], in test [6], in test [7] and in [8] was “inactive” throughout. Also, the Potency result in test [9], in [19], in [20], in test [15], in [16] and in [17] was “inactive” each time. For the same compound, the Potency entry in test [10], in [11], in test [12], in [13], in [14] and in [18] was “inactive” in each case. Further, the outcome in test [4] and in test [5] was inactive.
On to `C1COC(NC(C2CC2)C2CC2)=N1`, for which the Potency entry in test [1], in test [2], in test [3], in [6], in test [7] and in test [8] was “inactive” in each case. The Potency entry in [9], in [15], in test [17], in test [10], in test [13] and in test [14] was “inactive” in each case. In test [18], the Potency entry is “inactive”. Moreover, the result in test [4] and in test [5] was inactive.
`Nc1cc(C(F)(F)F)ccc1S`: the Potency was 26.6 µM (active) in test [1] and 13.3 µM (active) in test [2]. Further, the Potency entry in test [3], in test [6], in test [7], in [8], in [9] and in [15] was “inactive” each time. The Potency result in test [16], in test [17], in test [12], in test [13], in [14] and in [18] was “inactive” in each case. Further, the outcome in test [4] and in [5] was inactive.
